The text below walks through data of the supplement of paper PMC8728848.

Many of the other results were omitted from the sample, so the strongest signals are more common in it than they were.

Holding throughout (assay): glycan array binding signal (z-score within array); higher = stronger binding
Conditions in all cases: glycan notation: IUPAC condensed, linker removed

Assay [1] has as its target Fuc(a1-2)Gal(b1-3)GalNAc(b1-3)Gal. The essentials:
(§1)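 Arrays were curated from the Consortium for Functional Glycomics database, 3228 in total, and kept only where the protein sequence was available. Binding is expressed as a within-array Z-score. This score was averaged across arrays of the same protein sequence at different concentrations or buffers and across linkers, and negative values can be read as non-binding.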

The next assay has as its target Fuc(a1-2)Gal(b1-3)GlcNAc. The essentials: as §1
The target in another assay is Fuc(a1-2)Gal(b1-4)Glc. The essentials:
as §1

For assay [2], the target named is Fuc(a1-2)Gal(b1-4)GlcNAc(b1-3)Gal(b1-4)GlcNAc. The essentials:
as §1

For assay [3], the target named is Fuc(a1-2)Gal6S(b1-4)GlcNAc. The essentials:
as §1

Another assay addresses Fuc(b1-3)GlcNAc. The essentials: as §1
The target of assay [4] is Gal(a1-3)[Gal(a1-4)]Gal(b1-4)GlcNAc. The essentials:
as §1

In assay [5] the target is Gal(b1-3)GalNAc(b1-4)Gal(b1-4)Glc. The essentials: as §1
Assay [6] deals with Gal(b1-3)GlcNAc(b1-2)Man(a1-3)[Gal(b1-3)GlcNAc(b1-2)Man(a1-6)]Man(b1-4)GlcNAc(b1-4)GlcNAc. The essentials:
as §1

Assay [7] concerns the target Gal(b1-3)GlcNAc(b1-3)Gal(b1-4)Glc. The essentials: as §1
The target of assay [8] is Gal(b1-4)GalNAc(a1-3)[Fuc(a1-2)]Gal(b1-4)GlcNAc. The essentials: as §1
Assay [9] concerns the target Gal(b1-4)GlcNAc(b1-3)Gal(b1-3)GlcNAc. The essentials: as §1
In assay [10] the target is Gal3S(b1-3)[Fuc(a1-4)]GlcNAc. The essentials:
as §1

A further assay deals with Gal6S(b1-4)Glc6S. The essentials:
as §1

The target of another assay is GalNAc(a1-3)Gal. The essentials: as §1
The next assay has as its target GlcA(b1-3)GlcNAc. The essentials:
as §1

The next assay deals with GlcA(b1-6)Gal. The essentials: as §1
Assay [11] deals with GlcNAc(b1-2)Gal(b1-3)GalNAc. The essentials: as §1
In the next assay the target is GlcNAc(b1-3)Gal. The essentials: as §1
The target of the next assay is GlcNAc(b1-3)Gal(b1-4)Glc. The essentials:
as §1

Assay [12] concerns the target Man(a1-2)Man(a1-2)Man(a1-3)Man. The essentials: as §1
Assay [13] has as its target Man(a1-3)[Man(a1-6)]Man(a1-6)[Man(a1-2)Man(a1-3)]Man(b1-4)GlcNAc(b1-4)GlcNAc. The essentials: as §1
In assay [14] the target is Neu5Ac(a2-3)Gal(b1-4)GlcNAc(b1-2)Man(a1-3)[GlcNAc(b1-2)Man(b1-4)GlcNAc(b1-2)Man(a1-6)]Man(b1-4)GlcNAc(b1-4)GlcNAc. The essentials:
as §1

For assay [15], the target named is Neu5Ac(a2-3)Gal(b1-4)[Fuc(a1-3)]GlcNAc(b1-3)Gal(b1-4)GlcNAc. The essentials: as §1
In assay [16] the target is Neu5Ac(a2-3)Gal(b1-4)[Fuc(a1-3)]GlcNAc(b1-3)Gal(b1-4)[Fuc(a1-3)]GlcNAc(b1-3)Gal(b1-4)[Fuc(a1-3)]GlcNAc. The essentials: as §1
In assay [17] the target is Neu5Gc(a2-3)Gal(b1-4)GlcNAc. The essentials: as §1
Assay [18] deals with Neu5Gc(a2-6)Gal(b1-4)GlcNAc. The essentials:
as §1

A further assay deals with Fuc(a1-2)Gal(b1-4)GlcNAc. The essentials:
as §1

Assay [19] addresses Fuc(a1-2)Gal(b1-4)GlcNAc6S. The essentials:
as §1

The target in assay [20] is Fuc(a1-2)[Gal(a1-3)]Gal(b1-3)GlcNAc. The essentials:
as §1

In assay [21] the target is Fuc(a1-3)[Gal3S(b1-4)]GlcNAc6S. The essentials: as §1
The target in the next assay is Gal(b1-2)Gal. The essentials: as §1
Assay [22] concerns the target Gal(b1-3)[Fuc(a1-4)]GlcNAc(b1-3)Gal(b1-4)[Fuc(a1-3)]GlcNAc. The essentials: as §1
The target in assay [23] is Gal(b1-4)GlcNAc(b1-3)[GlcNAc(b1-6)]Gal(b1-4)GlcNAc. The essentials:
as §1

In a further assay the target is Gal3S(b1-3)GlcNAc. The essentials: as §1
The target in a further assay is Gal3S(b1-4)Glc6S. The essentials: as §1
In assay [24] the target is Gal3S(b1-4)[Fuc(a1-3)]Glc. The essentials:
as §1

For assay [25], the target named is GlcNAc(b1-3)Gal(b1-3)GalNAc. The essentials: as §1
In assay [26] the target is GlcNAc(b1-4)GlcNAc(b1-4)GlcNAc. The essentials:
as §1

The target of assay [27] is GlcNAc(b1-4)GlcNAc(b1-4)GlcNAc(b1-4)GlcNAc(b1-4)GlcNAc. The essentials: as §1
Assay [28] has as its target Man(a1-2)Man(a1-3)[Man(a1-2)Man(a1-6)]Man(a1-6)[Man(a1-2)Man(a1-2)Man(a1-3)]Man(b1-4)GlcNAc(b1-4)GlcNAc. The essentials: as §1
For assay [29], the target named is Man(a1-2)Man(a1-3)[Man(a1-6)]Man(a1-6)[Man(a1-2)Man(a1-3)]Man(b1-4)GlcNAc(b1-4)GlcNAc. The essentials: as §1
Assay [30] addresses Neu5Ac(a2-3)Gal(b1-4)[Fuc(a1-3)]GlcNAc(b1-6)[Gal(b1-3)]GalNAc. The essentials:
as §1

For assay [31], the target named is Neu5Ac(a2-6)Gal(b1-4)GlcNAc6S. The essentials:
as §1

Assay [32] addresses Fuc(a1-2)[Gal(a1-3)]Gal(b1-4)Glc. The essentials: as §1
The target of assay [33] is Fuc(a1-2)[GalNAc(b1-3)]Gal. The essentials: as §1
A further assay addresses Gal(a1-3)Gal(b1-4)Glc. The essentials:
as §1

The target in assay [34] is Gal(a1-3)Gal(b1-4)[Fuc(a1-3)]GlcNAc. The essentials:
as §1

Assay [35] concerns the target Gal(b1-3)[GlcNAc(b1-6)]GalNAc. The essentials: as §1
A further assay concerns the target Gal(b1-4)Glc6S. The essentials:
as §1

Assay [36] addresses Gal(b1-4)GlcNAc(b1-3)Gal(b1-4)GlcNAc. The essentials:
as §1

Another assay concerns the target Gal3S4S(b1-4)GlcNAc. The essentials:
as §1

The next assay addresses Gal3S6S(b1-4)GlcNAc6S. The essentials:
as §1

For a further assay, the target named is Gal6S(b1-4)GlcNAc6S. The essentials:
as §1

For another assay, the target named is Man(a1-3)[Man(a1-6)]Man. The essentials: as §1
Assay [37] addresses Man(a1-3)[Man(a1-6)]Man(b1-4)GlcNAc(b1-4)GlcNAc. The essentials: as §1
Assay [38] concerns the target Neu5Ac(a2-3)Gal(b1-3)GalNAc6S. The essentials:
as §1

The target of assay [39] is Neu5Ac(a2-3)Gal(b1-3)GlcNAc6S. The essentials:
as §1

The target of assay [40] is Neu5Ac(a2-3)Gal(b1-4)GlcNAc6S. The essentials:
as §1

For assay [41], the target named is Neu5Ac(b2-6)Gal(b1-4)GlcNAc. The essentials:
as §1

Assay [42] has as its target Neu5Gc(a2-3)Gal(b1-4)[Fuc(a1-3)]GlcNAc. The essentials:
as §1

B1: SLLPI (Homo sapiens), Q8IXA5 (protein)
chain: MVSALRGAPLIRVHSSPVSSPSVSGPRRLVSCLSSQSSALSQSGGGSTSAAGIEARSRALRRRWCPAGIMLLALVCLLSCLLPSSEAKLYGRCELARVLHDFGLDGYRGYSLADWVCLAYFTSGFNAAALDYEADGSTNNGIFQINSRRWCSNLTPNVPNVCRMYCSDLLNPNLKDTVICAMKITQEPQGLGYWEAWRHHCQGKDLTEWVDGCDF
Consider B1, for which the “glycan array binding signal (z-score)” value in [1] was 1.93; in the assay with Fuc(a1-2)Gal(b1-3)GlcNAc, -0.188; with Fuc(a1-2)Gal(b1-4)Glc, 0.145; in assay [2], 0.263; in [3], 0.21; in the assay with Fuc(b1-3)GlcNAc it was -0.512. Besides, the “glycan array binding signal (z-score)” value is 0.947 in assay [4]; -0.063 in assay [5]; 0.777 in assay [6]; 0.044 in assay [7]; -0.332 in assay [8]; -0.37 in assay [9]. Further, the “glycan array binding signal (z-score)” value in assay [10] was -0.205; with Gal6S(b1-4)Glc6S, 1.85; with GalNAc(a1-3)Gal it was 1.65; with GlcA(b1-3)GlcNAc it was 0.16; with GlcA(b1-6)Gal, -0.073; in assay [11], -0.634. The “glycan array binding signal (z-score)” value with GlcNAc(b1-3)Gal worked out at 0.2; with GlcNAc(b1-3)Gal(b1-4)Glc, 0.579; in [12], 3.65; in assay [13], 1.02; in assay [14] it was 4.44; in assay [15], 0.654. Further, the “glycan array binding signal (z-score)” value in assay [16] is 0.311; in assay [17] it was -0.286; in assay [18] it was -0.251.

B2: SLLPI (Mus musculus), Q9D9X8 (protein)
chain: MGICMSMYTQVLVPVDADGDHHILWSRFYERWGSCFNPCAGLVNCLPPHSSALYLCHRMEARSRAPRRQLCPPGITWLALAYLLSCLLASSKAKVFSRCELAKEMHDFGLDGYRGYNLADWVCLAYYTSGFNTNAVDHEADGSTNNGIFQISSRRWCRTLASNGPNLCRIYCTDLLNNDLKDSIVCAMKIVQEPLGLGYWEAWRHHCQGRDLSDWVDGCDF
On to B2, for which the “glycan array binding signal (z-score)” value in assay [1] is 0.084; in the assay with Fuc(a1-2)Gal(b1-4)GlcNAc, -0.019; in [2] it was -0.448; in assay [19], 0.445; in assay [20], -0.779; in [21] it was 3.34. For the same molecule, the “glycan array binding signal (z-score)” value with Gal(b1-2)Gal was 0.362; in assay [6], -0.288; in assay [22] it was -0.236; in [23] it was -0.03; in the assay with Gal3S(b1-3)GlcNAc it was 3.28; with Gal3S(b1-4)Glc6S it was 3.45. For the same molecule, the “glycan array binding signal (z-score)” value is 1.15 in assay [24]; 3.21 in assay [25]; 1.92 in assay [26]; -0.401 in assay [27]; -0.502 in assay [12]; -0.652 in [28]. In addition, the “glycan array binding signal (z-score)” value is 0.317 in assay [29], -0.335 in assay [30] and 3.29 in [31].

B3: Mcg Light Chain Dimer (Homo sapiens), Q6PIK1 (protein)
chain: MAGFPLLLTLLTHCAGSWGQSLLTQPPSVSGTPGQRVTISCSGSSSNIGINYVYWYQQIPGTAPKLLISTNDQRPSGVPDRFSGSKSGTSASLAIGGLRSEDEAHYYCAAWDDSMSGPGYAFGTGTKVTVLRQPKANPTVTLFPPSSEELQANKATLVCLISDFYPGAVTVAWKADGSPVKAGVETTKPSKQSNNKYAASSYLSLTPEQWKSHRSYSCQVTHEGSTVEKTVAPTECS
Turning to B3, the “glycan array binding signal (z-score)” value in [1] is -0.611; in assay [32], -1.02; in [33], 0.344; in assay [21], 4.13; with Gal(a1-3)Gal(b1-4)Glc, -1.04; in assay [34] it was 0.315. The “glycan array binding signal (z-score)” value is -0.568 in assay [35]; 0.905 with Gal(b1-4)Glc6S; -0.321 in assay [36]; -0.54 in [24]; 3.63 in the assay with Gal3S4S(b1-4)GlcNAc; 5.67 in the assay with Gal3S6S(b1-4)GlcNAc6S. In addition, the “glycan array binding signal (z-score)” value with Gal6S(b1-4)GlcNAc6S was 0.505; in the assay with Man(a1-3)[Man(a1-6)]Man, -1.04; in [37], -0.305; in assay [38], 2.88; in assay [39] it was 1.73; in assay [40] it was 2.96. Besides, the “glycan array binding signal (z-score)” value in assay [41] is -0.955; in assay [42], 1.2; in [18] it was 0.325.
